Out of some 53,000 compounds screened, about 900 (1.7%) showed an effect of 50% or more. The sample holds strong results, similar compounds and a random draw of the others, so the mix is not that of the screen.
These compounds were tested on Mycobacterium tuberculosis (assay: Cornell - Phenotypic assay to identify agents that inhibit growth of Mycobacterium tuberculosis). Details: 10 mM as filed; unlikely as a test dose.
Assay type: functional
Design: scale not given: direction of the effect not stated beside the values

Point of comparison: CCc1nnc2sc(-c3cc(C(C)C)n[nH]3)nn12, “Percent Effect” value -59.74%. Against it:
- CC(C)N(C)Cc1n[nH]c2c1CCN(C(=O)c1ccc[nH]1)C2.O=C(O)C(F)(F)F — higher, -20.42%
- Cn1ccc2c(NC(=O)Cn3ncc4c(c3=O)CCCC4)cccc21 — higher, 50.09%
- O=C(Cn1ncc2c(c1=O)CCCCC2)Nc1cccc2[nH]ccc12 — higher, 32.47%
- Cn1ccc2c(NC(=O)Cn3ncc4c(c3=O)CCCCC4)cccc21 — higher, 7.683%
- O=C1C(n2nnc(-c3cccs3)n2)CCN1CC(F)(F)F (centres undefined) — higher, 21.02%
- Cc1cccc(CNC(=O)CC2CCN(C(=O)C(C)C)CC2)n1 — higher, -31.48%
- CO[C@H]1CCN(c2nnc(C)s2)C[C@@H]1Cc1cccc(C)c1.O=C(O)C(F)(F)F — higher, 15.98%
- CO[C@@H]1CCN(c2nnc(C)s2)C[C@@H]1Cc1ccccc1.O=C(O)C(F)(F)F — higher, 33.57%
- Cc1nnc(N2CC[C@@H](OCC3CC3)[C@@H](Cc3ccccc3)C2)s1.O=C(O)C(F)(F)F — higher, 81.09%
- CO[C@H]1CCN(c2nnc(C)s2)C[C@@H]1Cc1ccccc1.O=C(O)C(F)(F)F — higher, 35.25%
- Cc1nnc(N2CC[C@H](OCC3CC3)[C@@H](Cc3ccccc3)C2)s1.O=C(O)C(F)(F)F — higher, 73.55%
- CO[C@@H]1CCN(c2nnc(C)s2)C[C@@H]1Cc1cccc(C)c1.O=C(O)C(F)(F)F — higher, 41.6%
- Cc1noc(C)c1CCC(=O)Nc1ccn(C)n1 — higher, -3.564%
- CC(C)(C(N)=O)S(=O)(=O)c1ccc(Br)cc1 — higher, 7.461%
- CC(C)(CC(=O)Nc1cccc(Oc2ccccn2)c1)C(=O)O — higher, -19.67%
- CC(C)NC(=O)CCC(=O)N1CCC(c2noc3cc(F)ccc23)CC1 — higher, -48.35%
- O=C(Cn1ccc2c(Cl)cccc21)Nc1nc[nH]n1 — higher, 5.076%
- Cc1cccc(CN2CCC3(CCN(c4ncccn4)CC3)C2=O)c1.O=C(O)C(F)(F)F — higher, 58.32%
- Cc1cccc(CN2CCC3(CCN(c4ncccn4)C3)C2=O)c1 (centres undefined) — higher, 5.151%
- Cc1cccc(CN2CCC3(CCN(c4ccccn4)C3)C2=O)c1.O=C(O)C(F)(F)F (centres undefined) — higher, 27.3%
- CN(Cc1cccc(F)c1)Cc1nc2c(cnn2C)c(=O)[nH]1 — higher, -23.35%
- Cc1noc(C)c1CN1CCC(c2nnc(Cn3cccn3)n2C)CC1 — higher, 16.69%
- C[C@@H]1CN(c2cccnn2)CC[C@@]1(O)C1CCOCC1 — higher, -7.399%
- Cc1ccc(-c2nc(CN3C[C@@H](C)NC[C@@H]3C)c(C)o2)s1 — higher, 12.13%
- Clc1cccc(-c2cccc(N3CCC(NC4CCOCC4)CC3)c2)c1 — higher, 72.63%
- COc1cccc(-c2cccc(N3CCC(N[C@@H]4CCOC4)CC3)c2)c1 — higher, 39.62%
- Cc1ccc(-c2cccc(N3CCC(NC4CCOCC4)CC3)c2)cc1 — higher, 33.16%
- CCc1ccc(-c2ncc3c(n2)N(C)CCN(CCN(C)C)C3=O)cc1 — higher, 13.52%
- Cc1nc(C)c(C(C)NCc2c(C)nn(CC(C)C)c2N(C)C)s1 (centres undefined) — higher, 102.6%
- Cc1nc(C)c(C(C)NCc2c(C)nn(C)c2N(C)C)s1 (centres undefined) — higher, 45.94%
- Cc1nn(CC(C)C)c(N(C)C)c1CNCCS(C)(=O)=O — higher, 83.1%
- Cc1nn(CC(C)C)c(N(C)C)c1CNCc1ccccc1CO — higher, 17.46%
- Cc1nn(CC(C)C)c(N(C)C)c1CNCc1cc2ccccc2[nH]1 — higher, 72.88%
- CC(=O)NCCCNCc1c(C)nn(CC(C)C)c1N(C)C — higher, 2.619%
- Cc1nc(C)c(C(C)NCc2c(C(C)C)nn(C)c2N(C)C)s1 (centres undefined) — higher, 21.22%
- Cc1nn(CC(C)C)c(N(C)C)c1CNCCCNS(C)(=O)=O — higher, 49.77%
- Cc1nn(CC(C)C)c(N(C)C)c1CNCc1cccnc1N(C)C — higher, 34.46%
- O=C(Cc1csc(-c2ccoc2)n1)NCCC(=O)N1CCCCC1 — higher, -18.79%
- O=C(CN1CCC(c2ccccc2)CC1)NCc1cc2n(n1)CCNC2 — higher, -6.243%
- Cc1ccc(NC(=O)c2coc(C)n2)c(C)c1 — higher, 2.34%
- CCN1CCCC(O)(c2nc(C)c(CCOc3ccccc3Cl)s2)CC1 (centres undefined) — higher, 12.65%
- Fc1cnc(N2CCO[C@H]3[C@H](OCC4CCOCC4)CC[C@@H]32)nc1.O=C(O)C(F)(F)F — higher, -12.23%
- Cl.Fc1ccc(F)c(CN2CCC(c3cc4ncccc4cn3)CC2)c1 — higher, 106.2%
- Fc1cc(F)cc(CN2CCC(c3cc4ncccc4cn3)CC2)c1 — higher, 48.17%
- Cl.Fc1cccc(CN2CCC(c3cc4ncccc4cn3)CC2)c1F — higher, 106.5%
- COc1ccc(C)cc1CN1CCC(c2cc3ncccc3cn2)CC1.Cl — higher, 102.1%
- CCc1cc(C(=O)N2CCC(c3cc4ncccc4cn3)CC2)no1 — higher, -43.86%
- Fc1cccc(CN2CCC(c3n[nH]c4ncccc34)CC2)c1F — higher, 12.02%
- Fc1ccc(F)c(CN2CCC(c3cnccn3)CC2)c1 — higher, -8.862%
- Fc1cccc(CN2CCC(c3noc(-c4ccccn4)n3)CC2)c1F — higher, 10.24%
- CCc1onc(C)c1C(=O)N1CCC(c2cc3ncccc3cn2)CC1 — higher, -10.62%
- CN(C)CC(=O)N1CCCC1c1ccccn1 (centres undefined) — higher, -4.262%
- Cc1cc(O)nc(C2CN(CCO)CCO2)n1 (centres undefined) — higher, -14.9%
- O=C(NC(Cc1ccsc1)c1nccs1)C1CC1 (centres undefined) — higher, 1.52%
- COc1ccc(-c2cc(C(=O)NCCC(C)C)n(C)n2)cc1 — higher, 20.81%
- Cc1cnc(-c2nc(O)c3c(n2)CN(C(=O)C2CCOC2)CC3)cn1 (centres undefined) — higher, 13.55%
- Cc1nccn1-c1nccnc1C1CCCN(C2CCCC2)C1 (centres undefined) — higher, -26.29%
- CCc1nccn1C1CCCN(C(=O)c2c(C)nsc2NC)C1 (centres undefined) — higher, -1.736%
- COCCc1noc(CNC(C)(CO)C2CCCCC2)n1 (centres undefined) — higher, 19.83%
- Cc1ncc2c(n1)CN(CC(=O)Nc1c(C)nn(C)c1C)CC2 — higher, -7.381%
- CCCOC1CCCN(Cc2nc(-c3ccc(F)cc3F)oc2C)C1 (centres undefined) — higher, 18.51%
- COCc1ncn(Cc2nc(-c3ccc(OC)cc3F)oc2C)n1 — higher, -34.66%
- COc1ccc(-c2nc(CN3CCCC(OC)C3)c(C)o2)c(F)c1 (centres undefined) — higher, 56.05%

From ChEMBL document CHEMBL3988442, “University of Dundee, Small-Polar-MMV Screening Library” (2021)
